Screens: PubChem BioAssay, The Scripps Research Institute Molecular Screening Center
Shown are actives, neighbours in structure and some others; about 2% of the full set was active somewhere.
CHO-K1 Ca antag – nonselective inhibitor or artifact in parental CHO-K1 cells. inhibition, % at 3 µM. ATP-induced calcium, Fluo-8 fluorescence. 360,000 compounds, 0.6% hits;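 active = inhibition above a per-plate cutoff, the plate's mean sample inhibition plus 3 SD, cut at about 24% in these data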
CHO-K1 Ca ag – M1 agonist counterscreen hit in parental CHO-K1 cells; Fluo-8 calcium fluorescence; scaled to maximal ATP response, vehicle zero; activation, % at 3 µM; 360,000 compounds, 0.48% hits; in the data active = activation above about 15%;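 note: untransfected CHO-K1 host cells lacking M1 receptor as counterscreen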
M4 ag – agonists of human muscarinic M4 receptor (CHRM4). CHO-K1 hM4/Gqi5, Fluo-8 calcium fluorescence; vehicle 0%, full acetylcholine response 100%. activation, % at 3 µM. 360,000 compounds, 0.14% hits;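 active = activation above the run mean over all test wells plus 3 SD, cut at about 32% in these data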;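 note: peak over basal fluorescence ratio per well then scaled between controls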
Target sequence (P08173 whole entry, looked up): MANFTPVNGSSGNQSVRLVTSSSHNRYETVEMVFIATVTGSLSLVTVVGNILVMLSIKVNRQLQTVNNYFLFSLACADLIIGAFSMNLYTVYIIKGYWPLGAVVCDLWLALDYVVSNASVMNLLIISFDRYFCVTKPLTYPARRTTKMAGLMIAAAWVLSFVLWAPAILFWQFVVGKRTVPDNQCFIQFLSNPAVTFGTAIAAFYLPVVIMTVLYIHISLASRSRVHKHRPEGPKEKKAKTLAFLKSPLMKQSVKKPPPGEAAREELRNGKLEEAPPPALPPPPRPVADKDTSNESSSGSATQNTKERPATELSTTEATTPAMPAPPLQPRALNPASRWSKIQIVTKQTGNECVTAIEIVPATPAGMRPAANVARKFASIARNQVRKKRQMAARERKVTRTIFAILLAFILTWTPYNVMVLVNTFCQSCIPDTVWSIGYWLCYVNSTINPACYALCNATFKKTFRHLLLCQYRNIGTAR
M4 PAM – potentiates acetylcholine response at human M4 receptor; P08173; CHO-K1 hM4/Gqi5, Fluo-8 calcium fluorescence, ACh EC20; 0% = ACh EC20, 100% = maximal ACh; activation, % at 3 µM; 360,000 compounds, 0.4% hits; AID 624126;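 active = activation above its plate's cutoff, the mean activation of sample wells plus 3 SD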
CHO-K1 Ca PAM – counter-screen for M1 PAMs: effect in parental CHO-K1 cells. ATP EC20, Fluo-8 calcium fluorescence; 0% at ATP EC20, 100% at ATP max. activation, % at 3 µM. 360,000 compounds, 0.02% hits. AID 602247;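 active = activation above the run cutoff, the mean activation of all test compounds plus 3 SD, cut at about 40% in these data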;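 note: peak over basal fluorescence ratio in a 140 s read after ATP addition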
M4 antag – CHRM4 antagonism in calcium assay; CHO-hM4 cells, ACh EC80, Fluo-8 calcium fluorescence; P08173; inhibition, % at 3 µM; 360,000 compounds, 0.73% hits;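 active = inhibition above its plate's cutoff, the mean inhibition of sample wells plus 3 SD, cut at about 27% in these data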
Numbers stand for hits.

CCc1nc2oc3ccccc3c(=O)c2c(=O)n1-c1ccc(C)cc1 was read as CHO-K1 Ca antag inactive, CHO-K1 Ca ag inactive, M4 ag inactive, M4 PAM inactive, CHO-K1 Ca PAM inactive and M4 antag inactive.
`CCOC(=O)c1ccc(NC(=S)N2CCSC2c2ccc(Cl)cc2)cc1` (stereo not drawn) gave CHO-K1 Ca antag inactive, CHO-K1 Ca ag inactive, M4 ag 60.7, M4 PAM inactive, CHO-K1 Ca PAM inactive and M4 antag 27.9.
`C[n+]1ccn(CC(=O)c2cccs2)c1` gave CHO-K1 Ca antag inactive, CHO-K1 Ca ag inactive, M4 ag inactive, M4 PAM inactive, CHO-K1 Ca PAM inactive and M4 antag inactive.
For CC(NC(=O)CCNS(=O)(=O)c1ccccc1)c1ccccc1 (stereo not drawn) the results were CHO-K1 Ca antag inactive, CHO-K1 Ca ag inactive, M4 ag inactive, M4 PAM 21.8, CHO-K1 Ca PAM inactive and M4 antag inactive.
C[C@@H]1CN(Cc2nc(-c3cccs3)no2)C[C@H](C)O1 was read as CHO-K1 Ca antag inactive, CHO-K1 Ca ag inactive, M4 ag inactive, M4 PAM inactive, CHO-K1 Ca PAM inactive and M4 antag 27.2.
For O=S(=O)(CS(=O)(=O)c1ccccc1)c1ccccc1 the results were CHO-K1 Ca antag inactive, CHO-K1 Ca ag inactive, M4 ag inactive, M4 PAM inactive, CHO-K1 Ca PAM inactive and M4 antag inactive.
For COc1cc(/C=C2\SC(=S)N(NS(=O)(=O)c3ccc(C)cc3)C2=O)ccc1O the results were CHO-K1 Ca antag inactive, CHO-K1 Ca ag 24, M4 ag inactive, M4 PAM inactive, CHO-K1 Ca PAM inactive and M4 antag inactive.
`COC(=O)c1c(-c2ccncc2)csc1NC(=O)c1ccoc1C` gave CHO-K1 Ca antag inactive, CHO-K1 Ca ag inactive, M4 ag inactive, M4 PAM 48, CHO-K1 Ca PAM inactive and M4 antag 32.
`COc1ccc(CSc2nc(C)cc(=O)[nH]2)cc1Br` gave CHO-K1 Ca antag inactive, CHO-K1 Ca ag 19, M4 ag inactive, M4 PAM inactive, CHO-K1 Ca PAM inactive and M4 antag inactive.
For COc1ccc(CCN2C(=O)C(Oc3ccccc3C)C2c2ccc3c(c2)OCO3)cc1 (stereo not drawn) the results were CHO-K1 Ca antag inactive, CHO-K1 Ca ag inactive, M4 ag inactive, M4 PAM inactive, CHO-K1 Ca PAM inactive and M4 antag inactive.
Screening O=C(c1ccc(S(=O)(=O)Nc2ccccc2)cc1)N1CCCC(C(F)(F)F)C1 (stereo not drawn) returned CHO-K1 Ca antag 26, CHO-K1 Ca ag 15, M4 ag inactive, M4 PAM inactive, CHO-K1 Ca PAM inactive and M4 antag inactive.
`COC(=O)c1[nH]c2cccc(OC)c2c1NC(=O)CN(C)CC1OCCO1` gave CHO-K1 Ca antag 24, CHO-K1 Ca ag inactive, M4 ag inactive, M4 PAM inactive, CHO-K1 Ca PAM inactive and M4 antag inactive.
COC(=O)C1=C(C)N(Cc2ccco2)C(=O)/C1=C\c1ccc([N+](=O)[O-])cc1 was read as CHO-K1 Ca antag inactive, CHO-K1 Ca ag 17, M4 ag inactive, M4 PAM inactive, CHO-K1 Ca PAM inactive and M4 antag inactive.
`COc1ccc(CNc2ccc(Br)cc2)cc1` gave CHO-K1 Ca antag inactive, CHO-K1 Ca ag inactive, M4 ag inactive, M4 PAM inactive, CHO-K1 Ca PAM inactive and M4 antag inactive.
For COc1cc(/C=N/NC(=O)C2=NNC(=O)C2C)ccc1O (stereo not drawn) the results were CHO-K1 Ca antag inactive, CHO-K1 Ca ag inactive, M4 ag inactive, M4 PAM inactive, CHO-K1 Ca PAM inactive and M4 antag inactive.
CCOC(=O)c1sc(NC(=O)CSc2n[nH]c(C)n2)nc1C was read as CHO-K1 Ca antag inactive, CHO-K1 Ca ag inactive, M4 ag inactive, M4 PAM inactive, CHO-K1 Ca PAM inactive and M4 antag inactive.
C[C@@]12C(=O)Nc3ccc(Br)cc3C(=O)N1[C@H]1c3ccccc3OC[C@@H]1[C@@H]2c1ccccc1 was read as CHO-K1 Ca antag inactive, CHO-K1 Ca ag inactive, M4 ag inactive, M4 PAM inactive, CHO-K1 Ca PAM inactive and M4 antag 35.4.
For COc1ccc(C(=O)NNC(=O)c2cc(C)nc3ccccc23)cc1 the results were CHO-K1 Ca antag inactive, CHO-K1 Ca ag inactive, M4 ag inactive, M4 PAM inactive, CHO-K1 Ca PAM inactive and M4 antag inactive.
Nc1nc2cc(Cl)ccc2cc1C(=O)NCCCc1ccccc1 was read as CHO-K1 Ca antag inactive, CHO-K1 Ca ag inactive, M4 ag inactive, M4 PAM inactive, CHO-K1 Ca PAM inactive and M4 antag inactive.
Screening COC(=O)CCC(=O)N1CCOCCOCCOCC1 returned CHO-K1 Ca antag inactive, CHO-K1 Ca ag 16, M4 ag inactive, M4 PAM inactive, CHO-K1 Ca PAM inactive and M4 antag inactive.
Screening S=C1SCN(Cc2ccccc2)CN1Cc1ccco1 returned CHO-K1 Ca antag inactive, CHO-K1 Ca ag inactive, M4 ag inactive, M4 PAM inactive, CHO-K1 Ca PAM inactive and M4 antag inactive.
For Cc1c(C(=O)NNC(=O)c2ccccc2O)oc2ccccc12 the results were CHO-K1 Ca antag 26, CHO-K1 Ca ag inactive, M4 ag inactive, M4 PAM inactive, CHO-K1 Ca PAM inactive and M4 antag inactive.
`COc1ccccc1C(=O)Nc1nc(-c2ccc(S(=O)(=O)N3CCOCC3)cc2)cs1` gave CHO-K1 Ca antag inactive, CHO-K1 Ca ag inactive, M4 ag inactive, M4 PAM inactive, CHO-K1 Ca PAM inactive and M4 antag 36.
COC(=O)N/N=C/c1cn(CCOc2ccc(OC)cc2)c2ccccc12 was read as CHO-K1 Ca antag inactive, CHO-K1 Ca ag 15, M4 ag inactive, M4 PAM inactive, CHO-K1 Ca PAM inactive and M4 antag inactive.
COc1cc(/C=C/C(=O)Nc2ccc(C(C)=O)cc2)cc(OC)c1OC was read as CHO-K1 Ca antag inactive, CHO-K1 Ca ag inactive, M4 ag inactive, M4 PAM inactive, CHO-K1 Ca PAM inactive and M4 antag inactive.
For COC(=O)c1[nH]c2cccc(OC)c2c1NC(=O)CN1CCOCC1 the results were CHO-K1 Ca antag inactive, CHO-K1 Ca ag inactive, M4 ag inactive, M4 PAM inactive, CHO-K1 Ca PAM inactive and M4 antag inactive.
`COc1ccccc1CCn1cc(C#N)c(=O)[nH]c1=O` gave CHO-K1 Ca antag inactive, CHO-K1 Ca ag inactive, M4 ag inactive, M4 PAM inactive, CHO-K1 Ca PAM inactive and M4 antag 100.
`COc1cc(C)c(Cl)cc1S(=O)(=O)NCCCN1CCOCC1` gave CHO-K1 Ca antag inactive, CHO-K1 Ca ag inactive, M4 ag inactive, M4 PAM inactive, CHO-K1 Ca PAM inactive and M4 antag inactive.
